Screening data deposited in PubChem by National Center for Advancing Translational Sciences (NCATS).
gsp antag – gsp mutant antagonism; gsp-mutant cells, cAMP HTRF, 30 min; Potency, µM (series often up to 76.9 µM), inactives show at the top dose activity change, negative = inhibition, most hits filed as inhibitors; 340,000 compounds, 0.4% hits; AID 624288; calls by dose curve; cell line not stated here;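 note: intracellular cAMP measured with PDE inhibitor Ro 20-1724 present during compound exposure; potency is the fitted concentration of half-maximal effect; % is set by controls: 0 for no effect and ±100 for the full control effect; nearly all actives have a fitted effect of over 65% in size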
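Measurement of cellular cAMP by homogeneous time-resolved fluorescence following a 30 min compound exposure at 37C. The PDE inhibitor […] was present throughout; the assay buffer was DPBS with 0.05% BSA and 0.005% Tween 20.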
TRPV1 ag – activates the human vanilloid receptor TRPV1. Q8NER1. TRPV1-expressing cells, Fluo-8 calcium influx, agonist mode. activation, % at 8.33 µM. 320,000 compounds, 0.19% hits. AID 540275; in the data active = activation above about 80%; inconclusive = between about 30% and that limit; note: 0% is about no effect
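TRPV1-expressing cells were cultured overnight at 35.5C and loaded with Fluo-8 calcium dye for 40 to 90 min at room temperature. After a 10 s baseline, compound was added and calcium influx was read kinetically for 3 min (ex 480/em 520 nm).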
gsp agonist – agonists of gsp mutant (McCune-Albright syndrome); 340,000 compounds, 0.13% hits; Potency, µM (top dose mostly 76.9 µM), for inactives: at the highest dose activation (cAMP increase), actives largely listed as activators; gsp mutant cells, cAMP HTRF, 30 min; active = well fitted activation curve with a large enough effect; inconclusive = small, poorly fitted or top-dose-only effect, or another doubt; inactive = no such curve, though single readings can be large or run the other way; cell line not stated here;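 note: phosphodiesterase inhibitor Ro 20-1724 added with compounds to block cAMP breakdown; potency is the fitted concentration of half-maximal effect; nearly all actives have a fitted effect of over 60% in size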
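Cells in DMEM/10% FBS with G418 were pretreated with compounds in DMSO plus […] (300 uM stock) for 30 min at 37C. cAMP was measured by HTRF (cAMP-d2 plus anti-cAMP antibody-K) after 30 min at room temperature.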
RXFP1 agonist – RXFP1 (human) receptor agonism | Q9HBX9 | HEK293T-RXFP1 cAMP TR-FRET, 30 min; response scale: percent of porcine relaxin response, buffer zero | Potency, µM (top dose mostly 57.5 µM), for the others: at the top dose activation, usual class: activators | 370,000 compounds, 0.3% hits; active = well fitted activation curve with a large enough effect; inconclusive = small, poorly fitted or top-dose-only effect; note: potency is the fitted concentration of half-maximal effect; % is set by controls: 0 for no effect and ±100 for the full control effect; nearly all actives have a fitted effect of over 60% in size
Target sequence (Q9HBX9 whole entry, looked up): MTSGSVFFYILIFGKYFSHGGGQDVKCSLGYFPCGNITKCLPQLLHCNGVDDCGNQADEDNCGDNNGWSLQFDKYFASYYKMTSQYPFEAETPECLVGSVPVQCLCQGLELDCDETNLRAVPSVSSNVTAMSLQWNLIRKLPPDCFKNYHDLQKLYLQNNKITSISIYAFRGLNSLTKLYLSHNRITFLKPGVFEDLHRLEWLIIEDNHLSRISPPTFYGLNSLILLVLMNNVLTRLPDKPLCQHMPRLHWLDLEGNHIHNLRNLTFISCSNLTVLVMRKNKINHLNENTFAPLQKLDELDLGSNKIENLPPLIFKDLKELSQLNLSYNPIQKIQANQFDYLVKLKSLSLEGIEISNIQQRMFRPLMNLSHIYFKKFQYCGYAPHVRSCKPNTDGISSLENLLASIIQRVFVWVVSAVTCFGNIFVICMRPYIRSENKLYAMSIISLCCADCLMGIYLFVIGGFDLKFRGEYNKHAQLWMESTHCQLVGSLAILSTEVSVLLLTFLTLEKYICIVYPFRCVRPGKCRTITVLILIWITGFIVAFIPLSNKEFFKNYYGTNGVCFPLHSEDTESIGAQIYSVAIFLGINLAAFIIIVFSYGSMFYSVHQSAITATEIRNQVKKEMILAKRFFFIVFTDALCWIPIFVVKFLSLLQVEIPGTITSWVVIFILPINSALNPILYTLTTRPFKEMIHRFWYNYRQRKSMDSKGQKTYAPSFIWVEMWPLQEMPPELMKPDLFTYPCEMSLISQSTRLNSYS
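cAMP rise read by TR-FRET after 30 min, 37C compound exposure (up to 58 uM) in RXFP1-transfected HEK293 cells with Ro 20174 present. EC50 from Hill-equation fits, with 29 nM porcine relaxin as 100% and buffer as basal.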
RXFP1 antag – RXFP1 (human) relaxin receptor antagonism; Q9HBX9; HEK293-RXFP1, relaxin-stimulated cAMP HTRF, 30 min; hits give low values; activity change, negative = inhibition, % at 57.5 µM; 350,000 compounds, 0.59% hits; AID 1259400;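 active = activity change of -60% or lower, but not beyond a set lower limit; inconclusive = change between -60% and -40%, or beyond the set limit; inactive = change above -40%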; note: % is set by controls: 0 for no effect and ±100 for the full control effect
TRPV1 potentiator – enhances activation of the human vanilloid receptor TRPV1; Q8NER1; TRPV1-expressing cells, Fluo-8 calcium influx, capsaicin EC20 potentiation; potentiation, % at 8.33 µM; 320,000 compounds, 0.02% hits; in the data active = potentiation above about 80%; inconclusive = between about 30% and that limit; note: 0% is about no effect
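TRPV1-expressing cells were cultured overnight at 35.5C and loaded with Fluo-8 calcium dye for 40 to 90 min at room temperature. After a 10 s baseline, compound was added and calcium influx was read kinetically for 3 min (ex 480/em 520 nm).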
Starred values were filed as active, the others as inactive; u = inconclusive; x = no result shown; ! = not active in a repeat; [ ] = remark or other dose. This is a sample that favours compounds with a hit; in the whole collection about 1.1% have one here.

SMILES | gsp antag | TRPV1 ag | gsp agonist | RXFP1 agonist | RXFP1 antag | TRPV1 potentiator
CN(C)/C=C/c1oc2ccc(O)cc2c1[N+](=O)[O-] | 28µM* | -2 | 21%[15.4 µM] | 1% | -5 | 8
Cc1ccc(-n2cc(-c3ccccc3)c3c(=O)[nH]cnc32)cc1 | -27% | 19 | -5% | 0% | x | -6
CC(NC(=O)CN(c1cccc(C(F)(F)F)c1)S(=O)(=O)c1ccc(Cl)c([N+](=O)[O-])c1)c1ccccc1 (stereo not given) | u | u | -11%[15.4 µM] | -1% | -82* | -4
Cn1c(=O)c2sccc2n2c(CCCC(=O)NC3CCCCC3)nnc12 | x | x | x | u | 15 | x
Cc1c(CN(C)C(=O)c2cc(-c3ccccc3)nc3ccc(Br)cc23)cnn1C | x | x | x | 16µM* | x | x
COc1ccc(C(NC(=O)c2c(F)c(F)c(F)c(F)c2F)c2ccccc2)cc1 (stereo not given) | 32µM* | u | -38% | -2% | u | -7
Cc1ccc(NC(=O)/C=C/c2ccc(S(=O)(=O)N3CCOCC3)cc2)cc1S(=O)(=O)N(C)C | 35µM* | x | 13%[15.4 µM] | x | -25 | x
Cc1nc2nc(C)c(NS(=O)(=O)c3ccc(C4CCCCC4)cc3)c(=O)n2[nH]1 | 2% | 8 | 0% | 3% | 2 | -9
COc1cc2c(cc1OC)C(COc1ccc3c(C)cc(=O)oc3c1)N(C(=O)Cc1ccccc1)CC2 (stereo not given) | x | x | x | 35µM* | -6 | x
Cc1cccc(C(=O)Nc2ccc3nc(SCC(=O)N4CCCC4)sc3c2)c1 | x | x | x | -2% | -66* | x
Cc1ccc(-c2cc(C(=O)NC3CCCCC3)no2)cc1 | 2% | -2 | 15% | 1% | -15 | -4
O=C(Cc1ccc(NC(=O)C2CCN(C(=O)C3CCCCC3)CC2)cc1)Nc1ccc(C(=O)N2CCOCC2)cc1 | 8% | x | x | x | x | x
O=C(CSc1ccc2nnc(-c3ccncc3)n2n1)NCc1ccco1 | 10% | -4 | 18µM* | 18% | x | -16
CN(CC1CCOCC1)C(=O)CC1C(=O)NCCN1CC(c1ccccc1)c1ccccc1 (stereo not given) | 1% | 4 | -8% | -1% | 0 | 6
CC1CCCC(C)N1C(=O)CSCc1ccc(Cl)cc1 (stereo not given) | 35µM* | u | -43% | 0% | 39 | -11
Nc1nonc1C(=O)NCCN=Cc1cc(Cc2ccccc2)cc(Br)c1O | -16% | 9 | 0% | 2% | -73* | -10
CCn1c(N2CCN(S(=O)(=O)c3ccc(F)cc3)CC2)nc2ccccc21 | -14% | 1 | 8%[15.4 µM] | 1% | 13 | 3
CCn1c(SCc2ccc(F)cc2Cl)nc(=O)c2c(C(=O)OC)cc(C3CC3)nc21 | x | x | x | 0% | -84* | x
O=C(COc1c(Br)cc(Br)c2cccnc12)N1CCCCC1 | -4% | 10 | 6.3µM* | u | 8 | -9
Cc1cc(NCCCn2ccnc2)n2nc(-c3ccc(F)cc3)cc2n1 | -4% | 5 | 23% | 2% | -12 | u
O=S(=O)(Nc1ccc(N=Nc2ccc(O)c3ccccc23)cc1)c1ccccc1 | u | 1 | 13% | 0% | -34 | -12
COc1ccccc1-c1nn2c(=O)cc(CN3CCN(C(=O)Nc4ccc(C)cc4Cl)CC3)nc2s1 | x | x | x | 8% | x | x
O=C(CCN1C(=O)c2ccccc2S1(=O)=O)Nc1ccc(F)cc1F | -20% | -4 | -2% | 3% | -4 | 13
Cc1ccc(-c2cn(-c3ccccc3)c(=S)[nH]2)cc1C | 0% | -2 | 9%[15.4 µM] | -1% | -77* | 4
CC(=O)Nc1ccc(NC(=O)C(C)N(C)CC(=O)Nc2ccccc2Br)cc1 (stereo not given) | 1% | u | 7%[15.4 µM] | 1% | 20 | -13
SMILES | gsp antag | TRPV1 ag | gsp agonist | RXFP1 agonist | RXFP1 antag | TRPV1 potentiator
CCCOc1cc(N(CC)CC)ccc1/C=C(/C#N)c1nc2ccc(C)cc2[nH]1 | -7% | u | u | -1% | -12 | -10
Cc1nc(Nc2cccc(Cl)c2)c2oc3ccccc3c2n1 | -15% | 86* | 3%[15.4 µM] | 8% | -12 | 14
O=C(c1ccncc1)N1CCN(C2CCC(c3ccccc3)CC2)CC1 (stereo not given) | 6% | 0 | -12% | 0% | -64* | -12
COc1ccccc1C(CNC(=O)CNC(=O)c1ccccc1Cl)N1CCCC1 (stereo not given) | -7% | -2 | 14% | 0% | 7 | 0
CC(C)(C)c1ccc(/C=N/OCC(=O)NCc2ccc(F)cc2)cc1 | -2% | 92* | -12%[15.4 µM] | 0% | -26 | 1
CCCCCN(C(=O)COC(=O)COc1c(C)cc(C)cc1C)c1c(N)n(CCCC)c(=O)[nH]c1=O | -8% | 1 | -2%[15.4 µM] | 0% | -69* | -1
O=C(CNC(=O)c1ccccc1F)NCCN1C(=O)S/C(=C\c2ccccc2Cl)C1=O | -4% | -4 | -38% | -1% | -24 | 3
Cc1cc(C(=O)COC(=O)c2ccc(NC(=O)CC#N)cc2)c(C)n1-c1ccc(OC(F)F)cc1 | -9% | x | 1% | x | -62* | x
CCc1cccc(NC(=O)CSc2ncc3c(n2)-c2ccccc2N(Cc2ccccc2C)S3(=O)=O)c1 | x | x | x | 10% | -1 | x
Cc1cc(C)c(NC(=O)c2ccc3c(c2)NC(=O)C(C)S3)c(C)c1 (stereo not given) | -10% | 26 | 0% | -2% | 0 | -13
Nc1ncnc2c1ncn2[C@@H]1O[C@H](COS(=O)(=O)O)[C@@H](O)[C@H]1O | 37% | -1 | x | 7.1µM* | x | 16
CCn1c(=O)n(CC)c2cc(N3CCCC3)c(NC(=O)c3c(F)cccc3F)cc21 | 32µM* | 9 | 4% | -2% | 12 | -12
O=C(c1ccc2c(=O)n3c(nc2c1)CCCCC3)N1CCCCC1 | 5% | -2 | 3% | 2% | -108* | 3
NC(=S)NN=Cc1nccc2c(C(F)(F)C(F)(F)C(F)(F)F)cccc12 | x | x | -15% | x | 12 | x
S=c1nc(SCc2ccccc2)[nH]c2ccccc12 | -3% | -2 | 52%[15.4 µM] | 28µM* | 16 | 21
CN(C(=O)COc1ccccc1C(=O)NCCOc1ccccc1)c1ccccc1 | 35µM* | u | -18% | 2% | -28 | -15
C/C(=N\Nc1ccc2nncn2n1)c1ccco1 | 3% | 3 | -6%[15.4 µM] | -1% | -19 | -7
CCOc1ccccc1N1CC(C(=O)Nc2ccc3c(c2)OCCO3)CC1=O (stereo not given) | -3% | 1 | 8%[15.4 µM] | -2% | -21 | 2
COc1cccc(C(=O)/C=C/Nc2cc(C)ccc2O)c1 | u | 6 | u | 3% | -78* | 15
CN(C)c1ccc(C(CNC(=O)COc2ccc(Cl)cc2)N2CCOCC2)cc1 (stereo not given) | x | x | x | 8% | -9 | x
